KCNQ2 pot: KCNQ2 (rat) channel potentiation. O88943. CHO-K1 KCNQ2, FluxOR thallium flux fluorescence; hits give high values. B-score at 10 µM. actives 0.54% (n = 310,000). AID 2239;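 active means fluorescence ratio B-score at least 3 SD of library B-scores, with initial fluorescence B-score within 3 of them, cut at about 5.3 in these data; same plate scores as AID 2156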;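 further: B-score of peak minus minimum over baseline fluorescence ratio after K+ and Tl+ stimulus; positive B-score means potentiation of KCNQ2 with more thallium influx and brighter signal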
KCNQ2 inh: inhibitors of rat KCNQ2 potassium channel; O88943; B-score at 10 µM; CHO-K1 KCNQ2, FluxOR thallium flux, 20 min; hits give low values; actives 1.1% (n = 310,000);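 active means fluorescence ratio B-score at most minus 3 library SDs, with starting brightness B-score within 2 library SDs, cut at about -5.5 in these data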
Kir21 confirm: confirmation of mouse Kir2.1 potassium channel inhibitors. actives 41% (n = 2,300). AID 2032. Kir2.1-expressing cells, FluxOR thallium flux fluorescence; hits give low values. Tl flux remaining, % of negative control (hits give low values), % at 10 µM. shares compounds with KCNQ2 pot;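 active means Primary-screen hit whose thallium flux fell at least 3 control SD below untreated wells in both duplicates, with normal baseline fluorescence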
HEK293 ctr: parental HEK293 activity in Kir2.1 inhibitor counter-screen. actives 19% (n = 2,300). parental HEK293 cells, FluxOR thallium flux fluorescence; 0% = unstimulated blank wells. FluxOR signal as % of negative control (100 = no effect), % at 10 µM. shares compounds with KCNQ2 pot;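 active means dye signal at least 3 control SD above or below untreated wells in both duplicates, raw fluorescence within 3, either direction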;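 further: percent is based on the flux ratio of peak minus minimum fluorescence over baseline F0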
CHO-K1 Tl ctr: parental CHO-K1 activity in KCNQ2 potentiator counter-screen; shares compounds with KCNQ2 pot; parental CHO-K1 cells, FluxOR thallium flux fluorescence; zero = vehicle mean+3SD, 100% = vehicle-minus-blank window; activity increase over 3SD of controls, % at 10 µM; actives 43% (n = 1,200);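 active means signal rise of at least 3 SD above the untreated control mean, in both duplicate wells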;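 further: counter screen of KCNQ2 potentiator hits so any rise reflects channel-independent effects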
KCNQ1 pot spec: human KCNQ1 counter-target activity of KCNQ2 potentiators; shares compounds with KCNQ2 pot; activation over 3SD threshold, % at 10 µM; actives 28% (n = 1,200); CHO KCNQ1 stable, FluxOR thallium flux fluorescence; beyond 3SD, as % of vehicle-control signal;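 active means fluorescence ratio rise of at least 3 SD of vehicle wells above their mean, in both replicate wells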
Target sequence (P51787 whole entry, looked up): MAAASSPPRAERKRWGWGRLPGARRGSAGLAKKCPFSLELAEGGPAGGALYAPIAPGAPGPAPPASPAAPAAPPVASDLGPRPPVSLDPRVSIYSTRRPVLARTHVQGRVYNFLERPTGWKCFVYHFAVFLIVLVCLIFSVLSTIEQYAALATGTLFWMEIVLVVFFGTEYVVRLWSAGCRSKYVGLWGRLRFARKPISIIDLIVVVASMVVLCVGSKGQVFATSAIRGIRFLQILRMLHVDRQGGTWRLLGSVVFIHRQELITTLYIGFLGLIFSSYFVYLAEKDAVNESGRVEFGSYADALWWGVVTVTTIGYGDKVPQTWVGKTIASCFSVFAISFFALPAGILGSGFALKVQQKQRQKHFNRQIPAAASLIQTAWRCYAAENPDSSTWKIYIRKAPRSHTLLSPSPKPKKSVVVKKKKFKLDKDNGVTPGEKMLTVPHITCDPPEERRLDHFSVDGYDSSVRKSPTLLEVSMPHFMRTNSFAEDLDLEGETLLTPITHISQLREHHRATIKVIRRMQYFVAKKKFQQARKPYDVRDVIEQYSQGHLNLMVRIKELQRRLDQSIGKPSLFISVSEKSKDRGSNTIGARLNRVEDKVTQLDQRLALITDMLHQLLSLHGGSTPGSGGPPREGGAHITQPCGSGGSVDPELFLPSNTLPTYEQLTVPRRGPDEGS
KCNQ2 pot conf: rat KCNQ2 channel potentiator confirmation; CHO-KCNQ2 cells, FluxOR thallium flux fluorescence; shares compounds with KCNQ2 pot; potentiation, less the hit threshold, % at 10 µM; actives 68% (n = 1,200);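 active means fluorescence ratio rising 3 SD or more over the vehicle control mean in both replicates, plus primary screen hit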;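 further: peak minus minimum thallium fluorescence divided by baseline after K/Tl stimulus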
Kir21 spec: mouse Kir2.1 off-target activity of KCNQ2 potentiators. shares compounds with KCNQ2 pot. HEK293 Kir2.1, FluxOR thallium flux fluorescence. activity over 3SD threshold, % at 10 µM. actives 2% (n = 1,200). AID 2345;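 active means fluorescence ratio rise of at least 3 SD above the vehicle-control mean, seen in both replicates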
KCNQ2 W236L pot: rat KCNQ2 W236L mutant potentiation by KCNQ2 potentiators. shares compounds with KCNQ2 pot. CHO KCNQ2-W236L, automated patch clamp current. current increase over 3SD of negative controls (%), hits give high values, % at 25 µM. actives 10% (n = 940);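 active means current increase at least 3 SD of the untreated controls above them in both duplicate recordings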
Large screens that a line does not name were inactive (follow-up assays come after a bar, where shown). Most compounds without a hit are left out; they make up all but 1.6% or so of the library.

COc1cc(/C=C2/SC(=S)NC2=O)ccc1OS(=O)(=O)c1ccc(C)cc1	KCNQ2 pot 40 | Kir21 confirm inactive | HEK293 ctr inactive | CHO-K1 Tl ctr 0.8 | KCNQ1 pot spec inactive | KCNQ2 pot conf inactive | Kir21 spec inactive | KCNQ2 W236L pot inactive
Cc1ccc(C(=O)C(C)OC(=O)Cn2c(C)csc2=O)cc1 (stereo not given)	none (no result: KCNQ2 pot)
CN(CC(O)COc1ccc(OCC(O)CN(C)C2CCCCC2)cc1)C1CCCCC1 (stereo not given)	none
c1ccc(-c2n[nH]c(-c3ccccn3)n2)cc1	KCNQ2 pot 14 | Kir21 confirm inactive | HEK293 ctr inactive | CHO-K1 Tl ctr inactive | KCNQ1 pot spec inactive | KCNQ2 pot conf 48 | Kir21 spec inactive | KCNQ2 W236L pot inactive
Cc1sc2nc3ccc(NCc4ccco4)nn3c(=O)c2c1C	KCNQ2 pot 6.7 | Kir21 confirm inactive | HEK293 ctr inactive | CHO-K1 Tl ctr 46 | KCNQ1 pot spec inactive | KCNQ2 pot conf inactive | Kir21 spec inactive
Cc1ccc(/C=C2\SC(N3CCCCC3)=NC2=O)cc1	none
CCC(C)(C)C(=O)O[C@H]1C[C@@H](C)C=C2C=C[C@H](C)[C@H](CC[C@@H]3C[C@@H](O)CC(=O)O3)[C@H]21	none (no result: KCNQ2 pot)
Cc1ccc(-c2nnc(-c3cc(C)on3)o2)cc1	none
Cc1cc2c(cc1S(=O)(=O)N(C)c1ccccc1)n(C)c(=O)n2C	none
CCC(NS(=O)(=O)c1ccc(OC)cc1)C(=O)NCCc1ccccc1 (stereo not given)	none (no result: KCNQ2 pot)
COC(=O)c1ccc(NC(=O)CN2C(=O)CC(C)S(=O)(=O)c3ccccc32)cc1 (stereo not given)	none (no result: KCNQ2 pot)
CC(C)Cc1csc(NC(=O)c2ccc(Br)cc2)c1C(=O)O	KCNQ2 pot 6.07 | Kir21 confirm inactive | HEK293 ctr 126.5% | CHO-K1 Tl ctr 6.1 | KCNQ1 pot spec 15.7 | KCNQ2 pot conf 17.6 | Kir21 spec inactive | KCNQ2 W236L pot inactive
Cc1sc2nc[nH]c(=O)c2c1-c1ccc(F)cc1	none
Cc1ccc(CN2CCCN(Cc3cc(C)ccc3C)S2(=O)=O)cc1	KCNQ2 pot 7.3 | Kir21 confirm inactive | HEK293 ctr inactive | CHO-K1 Tl ctr inactive | KCNQ1 pot spec inactive | KCNQ2 pot conf inactive | Kir21 spec inactive
Cc1c(Cl)cccc1NC(=O)CS(=O)(=O)c1ccccc1	none (no result: KCNQ2 pot)
O=C(Nc1ccccc1C(=O)O)c1cc(S(=O)(=O)N2CCOCC2)c(Br)s1	none
CCCc1cc(=O)[nH]c(SCC(=O)Nc2ccc([N+](=O)[O-])cc2C#N)n1	none (no result: KCNQ2 pot)
COc1ccc(OC)c2sc(N(CCCN(C)C)C(=O)CCS(=O)(=O)c3ccccc3)nc12	KCNQ2 pot 9.9 | CHO-K1 Tl ctr inactive | KCNQ1 pot spec 68 | KCNQ2 pot conf inactive | Kir21 spec inactive
Cn1ccnc1SCCNC(=O)CCc1nnc(CCc2ccccc2)o1	none (no result: KCNQ2 pot)
CCN(Cc1ccccc1)S(=O)(=O)c1ccc2c(c1)NC(=O)CS2	none | Kir21 confirm 73.0% | HEK293 ctr inactive
COc1ccccc1NC(=O)c1ccc[n+]([O-])c1	none (no result: KCNQ2 pot)
COc1ccccc1C(=O)NCCCNC(=O)c1ccccn1	none (no result: KCNQ2 pot)
CCOC(=O)c1c(-c2cccs2)csc1NC(C)=O	none (no result: KCNQ2 pot)
O=C(Nc1ccccc1C(=O)NCCCN1CCOCC1)c1ccc(Cl)cc1	none (no result: KCNQ2 pot)
COCCn1c(N)c(N(Cc2ccccc2)C(=O)c2ccc(-c3ccc(Cl)cc3)o2)c(=O)[nH]c1=O	none (no result: KCNQ2 pot)
COc1ccc(C2C(C#N)=C3NC(=O)c4c(sc5c4CCCCC5)N3C3=C2C(=O)CC(C)(C)C3)cc1 (stereo not given)	KCNQ2 pot 13 | Kir21 confirm inactive | HEK293 ctr inactive | CHO-K1 Tl ctr 70 | KCNQ1 pot spec inactive | KCNQ2 pot conf 15 | Kir21 spec inactive | KCNQ2 W236L pot inactive
CCC(CC)N1CCN(C(=O)c2cc(OC)c(OC)c(OC)c2)CC1	none (no result: KCNQ2 pot)
O=C(COc1ccc2ccccc2c1)NNC(=O)Nc1ccccc1F	none (no result: KCNQ2 pot)
CCCCn1c(NC(=O)C2CCCCC2)nc2ccccc21	KCNQ2 pot 9.6 | Kir21 confirm inactive | HEK293 ctr inactive | CHO-K1 Tl ctr 3.9 | KCNQ1 pot spec inactive | KCNQ2 pot conf 16 | Kir21 spec inactive | KCNQ2 W236L pot inactive
CCn1c(CCNC(=O)c2ccc(C)cc2)nnc1SCc1ccc(Cl)c(Cl)c1	none (no result: KCNQ2 pot)
O=C(OCc1ccccc1)N1CCc2ccccc21	none (no result: KCNQ2 pot)
CCN(Cc1ccccc1)C(=O)CS(=O)(=O)c1ccccc1	none
COc1ccc(N2CCN(CCCNC(=O)C(=O)c3c[nH]c4ccccc34)CC2)cc1	none (no result: KCNQ2 pot)
Cc1c(/C(O)=C2\C(=O)C(=O)N(CCN(C)C)C2c2ccccc2)cnn1-c1ccccc1 (stereo not given)	none (no result: KCNQ2 pot)
O=C(O)CCN1CC2([N+](=O)[O-])C=CC(=O)C([N+](=O)[O-])(C1)C2CC(=O)c1ccccc1 (stereo not given)	none
C/C=C/c1ccc(OCCCCN(C)Cc2ccccc2)c(OC)c1	none (no result: KCNQ2 pot) | Kir21 confirm 22% | HEK293 ctr inactive
COc1ccc(Nc2ccc(Cl)nn2)cc1	none
CCc1ccc(-c2nc(CN3CCC(C(=O)NCc4ccc(F)cc4)CC3)c(C)o2)cc1	none (no result: KCNQ2 pot)
NCC(O)COCCC12CC3CC(CC(C3)C1)C2 (stereo not given)	none (no result: KCNQ2 pot)
N#Cc1c(-c2ccccc2)nc(SCc2cccc(Cl)c2)[nH]c1=O	none
Cc1ccc(-n2c(SCC(=O)N(C)C3CCS(=O)(=O)C3)nc3ccccc3c2=O)cc1 (stereo not given)	none
Cn1c(=O)c(C(=O)NCCc2ccccc2)c(O)c2ccccc21	none (no result: KCNQ2 pot)
NC(=O)CC(NC(=O)Cc1ccc(Cl)cc1)c1ccc(NC2CCCCCCC2)c([N+](=O)[O-])c1 (stereo not given)	none
Cc1ccc(/C=C/C(=O)c2ccccc2O)cc1	none (no result: KCNQ2 pot)
O=S1(=O)CCO[C@H]2Cc3ccccc3[C@H]2N1Cc1ccc(F)cc1	none (no result: KCNQ2 pot)
C=CCNc1nc(NCc2ccccc2)c(C#N)c2c1CN(C)CC2	none (no result: KCNQ2 pot) | Kir21 confirm 42.0% | HEK293 ctr inactive
COc1ccc2[nH]c(=O)c(CN(C(=O)c3cccnc3)c3ccc(C)cc3C)cc2c1	none
Cc1cc(OCC(O)CNC(C)c2ccccc2)ccc1C(C)C (stereo not given)	none | Kir21 confirm inactive | HEK293 ctr inactive
COc1cccc(CNc2ccc3[nH]c(=O)[nH]c3c2)c1OCc1ccccc1F	none | Kir21 confirm 66% | HEK293 ctr inactive

Source: PubChem
